Data on 23 sequences can be found in PMC7819943, “Rice protein-binding microarrays: a tool to detect cis-acting elements near promoter regions in rice”.

The full ranking holds about 68,000 sequences; the median of “fluorescence intensity (a.u.)” is about 9,100, and the highest 2% start at about 16,000. Only a selection was taken, and the highest values are over-represented in it overall.

OsWRKY34, sequence (Q0JBA9 entry or part of it): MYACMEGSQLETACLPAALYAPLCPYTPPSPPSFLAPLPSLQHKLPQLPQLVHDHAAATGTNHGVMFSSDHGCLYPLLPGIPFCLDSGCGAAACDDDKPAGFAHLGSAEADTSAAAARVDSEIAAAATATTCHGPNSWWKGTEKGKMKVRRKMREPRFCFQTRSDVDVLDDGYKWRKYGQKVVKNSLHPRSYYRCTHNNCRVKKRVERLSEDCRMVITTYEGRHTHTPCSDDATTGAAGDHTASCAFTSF

This test has as its target OsWRKY34 (Oryza sativa, UniProt Q0JBA9 1-250). Briefly: protein-binding microarray (RPBM); PBS, 2% BSA, 51.3 ng/ul salmon testes DNA, 50 uM zinc acetate, 200 nM TF, 25 C, 1 h; high values mean tight binding. Conditions: protein: recombinant; tags: N-terminal polyhistidine and DsRed monomer fusion (pET32a); label: CyDye5-dUTP incorporated in the synthesized complementary strand; 3' TTTTT single-stranded linker to array surface; dsDNA, one strand shown. Summed up:
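Binding signal here means per-feature fluorescence intensity in arbitrary units. The values were read on an Axon 4000B scanner after a custom Agilent array, double-stranded by primer extension with Cy5-dUTP, was incubated with 200 nM protein at 25 °C for 1 h in PBS with 2% BSA, salmon testes DNA and 50 µM zinc acetate, then washed. The proteins were transcription factors with an N-terminal polyhistidine tag and DsRed, expressed in E. coli BL21-CodonPlus and purified on Ni–NTA.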
“CCGCGGGCTTGGCTTGGCTGGCACCCTCTCCTTCTCGTCTCGGAGTCACCTAGTGCAG”: the binding signal is 10300 fluorescence intensity (a.u.).
Under “GACTTTTTAGTACGTGTTTGACCATTCGTCTTATTCAAAACGGAGTCACCTAGTGCAG” stands 11900 fluorescence intensity (a.u.).
Under “GACTGGGCCGTTGACCAGACGTGTACCCCACCGGCCAGTCCGGAGTCACCTAGTGCAG” stands 9290 fluorescence intensity (a.u.); under “CGCCTCCGGCCTCCTCACGCACTGCCGCACCACGTCGCACCGGAGTCACCTAGTGCAG”, 9020 fluorescence intensity (a.u.).
For “AGGGGCGGAACTGGGTAGGCAGGGTGGGTTATATTTGAGCCGGAGTCACCTAGTGCAG”, the binding signal is 10500 fluorescence intensity (a.u.).
Next, “TTTCTTGTTTTCTTCTCATTCTTCTTTTTTTTCTTTCTTCCGGAGTCACCTAGTGCAG”: 14700 fluorescence intensity (a.u.); “GGCAAACAATGCTCTCAGCCTCGCTTAGCTTTCACTCCACCGGAGTCACCTAGTGCAG”: 8030 fluorescence intensity (a.u.); “GGCGGGGCGGATCCGAGGGGCGAAGTGGGTCGGGCGGCGGCGGAGTCACCTAGTGCAG”: 9480 fluorescence intensity (a.u.).
Next, “TGTACATGTGTTTGATTTTGCTTGTGGTTGCCGTGGATTTCGGAGTCACCTAGTGCAG”: 11500 fluorescence intensity (a.u.).
Under “AGGTACGCACGCGCGGTGGAGGAGGAGGAGGAGGAGGAGGCGGAGTCACCTAGTGCAG” stands 10900 fluorescence intensity (a.u.); under “ACTGCTGCTGCATCGGCGCCTTCACCAAGATGTCAACGGACGGAGTCACCTAGTGCAG”, 8350 fluorescence intensity (a.u.).
Regarding “AAGCTAGTCAAACCGTTGACTACCACTGTCTTTGTTGCGCCGGAGTCACCTAGTGCAG”, the binding signal is 16800 fluorescence intensity (a.u.).
Turning to “AAAGCCTGTGGCCACATCTTATCTTTTCCATCCTTTGCATCGGAGTCACCTAGTGCAG”, the binding signal was 8040 fluorescence intensity (a.u.).
Under “CGTGTCGAGCTCTGTCTCCTCGTCTTCATCCGCCGCTTCACGGAGTCACCTAGTGCAG” stands 18100 fluorescence intensity (a.u.); under “CCGGGTGGAGGGCGGGGAAGCGGCGGCGGAACTCCGGGCTCGGAGTCACCTAGTGCAG”, 8490 fluorescence intensity (a.u.).
Next, “CGGTAGTGCGTTAGGTCTTCTCCAAGTCTCTTGGCTTTTACGGAGTCACCTAGTGCAG”: 11100 fluorescence intensity (a.u.); “TTCCTTTTTTCCCGCCCGTTCCTTTTTTGTTTGTTATGTTCGGAGTCACCTAGTGCAG”: 15700 fluorescence intensity (a.u.); “CGTAGGCCACGCCACCTCACCCTGTTGACCGAGTCAAACCCGGAGTCACCTAGTGCAG”: 11900 fluorescence intensity (a.u.).
On to “GGCGCCGGCGCTAGCGCCCACGTCGGGGTTGGGGTTGGGGCGGAGTCACCTAGTGCAG”, for which the binding signal is 16600 fluorescence intensity (a.u.).
Take “GTAAACTTATTCTTTGGGCGTTGTTATTATTTGGGGCAATCGGAGTCACCTAGTGCAG”: the binding signal was 11400 fluorescence intensity (a.u.).
As for “CAAATGGAGGCCCCTTTTAGATACGCTTCCTGTTACTTTCCGGAGTCACCTAGTGCAG”, the binding signal was 8710 fluorescence intensity (a.u.).
Next, “ATTCCTATATTTTTCCTATGTTTTGTAATCCTCTGTTTTACGGAGTCACCTAGTGCAG”: 12600 fluorescence intensity (a.u.).
Under “CCACGCCGCACCCACCCACTGCCCGTTCCGTTCCGGCGACCGGAGTCACCTAGTGCAG” stands 10900 fluorescence intensity (a.u.).
